Measurements taken from the supplement of paper PMC10037445.
± gives the standard deviation of the averaged measurements. The full ranking holds about 2,900 compounds; the median of “NF-kB SEAP reporter activity, fold change vs agonist alone” is about 0.99, and the highest 2% start at about 2.6. The full list was thinned out, with the highest values kept by preference.

Experiments:
RAW-Dual [1] = experiment: NF-kB SEAP reporter activity, fold change vs agonist alone; higher = enhanced NF-kB activity; details: library stock concentration (final ~1000-fold dilution): 10 mM
Procedure, shortened: (§1)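 RAW-Dual macrophages were seeded in DMEM at 50,000 cells/well in 384-well plates, given 50 nL of library stock by pin tool, and given a PRR agonist 1 h later. Plates were held at 37 °C, 5% CO2 for 20 hours, after which supernatant was read for IRF by QuantiLuc luminescence and for NF-κB by QuantiBlue absorbance at 620 nm. Reporter activity is expressed as fold change over wells that received agonist alone. A well was called cytotoxic when IncuCyte confluency fell below 70% of agonist controls in both mask sets.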

RAW-Dual [2] = experiment: NF-kB SEAP reporter activity, fold change vs agonist alone; cytotoxicity flag (confluency mask): not cytotoxic; higher = enhanced NF-kB activity
Procedure, shortened: as §1

RAW-Dual [3] = experiment: NF-kB SEAP reporter activity, fold change vs agonist alone; cytotoxicity flag (confluency mask): cytotoxic (confluency <70% of control); higher = enhanced NF-kB activity
Procedure, shortened: as §1

[4] = cytotoxicity flag (confluency mask): not cytotoxic, agonist: Imiquimod (TLR7) […]
[5] = cytotoxicity flag (confluency mask): not cytotoxic, agonist: MPLA (TLR4) […]
[6] = agonist: ODN 1826 (TLR9) 0.5 ug/mL
[7] = agonist: Pam2CSK4 (TLR2/6) 0.1 ug/mL
[8] = agonist: Pam3CSK4 (TLR2/1) 0.1 ug/mL
[9] = cytotoxicity flag (confluency mask): cytotoxic (confluency <70% of control), agonist: Imiquimod (TLR7) […]
[10] = cytotoxicity flag (confluency mask): cytotoxic (confluency <70% of control), agonist: MPLA (TLR4) […]

## COc1cc2c(OC3OC(CO)C4OC(C)(C)OC4C3O)c3c(c(-c4ccc5c(c4)OCO5)c2cc1OC)C(=O)OC3 (stereo unspecified)
RAW-Dual [1]; [4]
  NF-kB SEAP reporter activity: 0.364
RAW-Dual [1]; [5]
  NF-kB SEAP reporter activity: 2.28

## COc1cc2c(OC3OC(CO)C4OC(C)(C)OC4C3O)c3c(c(-c4ccc5c(c4)OCO5)c2cc1OC)C(=O)OC3 (stereo unspecified) (library stock concentration (final ~1000-fold dilution): 10 mM)
RAW-Dual [2]; agonist: LPS (TLR4) 0.1 ug/mL
  NF-kB SEAP reporter activity: 2.9
RAW-Dual [2]; [6]
  NF-kB SEAP reporter activity: 0.644
RAW-Dual [2]; [7]
  NF-kB SEAP reporter activity: 1.95
RAW-Dual [2]; [8]
  NF-kB SEAP reporter activity: 3.92

## COc1cc(-c2oc3cc(O)cc(O)c3c(=O)c2OC2OC(CO)C(O)C(O)C2OC2OC(C)C(O)C(O)C2O)ccc1O (stereo unspecified) (library stock concentration (final ~1000-fold dilution): 10 mM)
RAW-Dual [2]; agonist: LPS (TLR4) 0.1 ug/mL
  NF-kB SEAP reporter activity: 1.2
RAW-Dual [2]; [6]
  NF-kB SEAP reporter activity: 0.987
RAW-Dual [2]; [7]
  NF-kB SEAP reporter activity: 1.01
RAW-Dual [2]; [8]
  NF-kB SEAP reporter activity: 0.949

## COc1cc(/C=C/CO)cc(OC)c1OC1OC(CO)C(O)C(O)C1O (stereo unspecified)
RAW-Dual [1]; [4]
  NF-kB SEAP reporter activity: 1.03
RAW-Dual [1]; [5]
  NF-kB SEAP reporter activity: 1.08

## COc1cc(/C=C/CO)cc(OC)c1OC1OC(CO)C(O)C(O)C1O (stereo unspecified) (library stock concentration (final ~1000-fold dilution): 10 mM)
RAW-Dual [2]; agonist: LPS (TLR4) 0.1 ug/mL
  NF-kB SEAP reporter activity: 1.08
RAW-Dual [2]; [6]
  NF-kB SEAP reporter activity: 1.01
RAW-Dual [2]; [7]
  NF-kB SEAP reporter activity: 1.11
RAW-Dual [2]; [8]
  NF-kB SEAP reporter activity: 1.15

## CC(NC(CCc1ccccc1)C(=O)O)C(=O)N1CCCC1C(=O)O.O.O (stereo unspecified)
RAW-Dual [1]; [4]
  NF-kB SEAP reporter activity: 0.942
RAW-Dual [1]; [5]
  NF-kB SEAP reporter activity: 1.12

## CC(NC(CCc1ccccc1)C(=O)O)C(=O)N1CCCC1C(=O)O.O.O (stereo unspecified) (library stock concentration (final ~1000-fold dilution): 10 mM)
RAW-Dual [2]; agonist: LPS (TLR4) 0.1 ug/mL
  NF-kB SEAP reporter activity: 0.977
RAW-Dual [2]; [6]
  NF-kB SEAP reporter activity: 1.07
RAW-Dual [2]; [7]
  NF-kB SEAP reporter activity: 1.14
RAW-Dual [2]; [8]
  NF-kB SEAP reporter activity: 1.09

## COc1cc(C(N)=O)nc(-c2cccc(C#C[C@]3(O)CCN(C)C3=O)c2)c1
RAW-Dual [1]; [4]
  NF-kB SEAP reporter activity: 0.839
RAW-Dual [1]; [5]
  NF-kB SEAP reporter activity: 0.915

## COc1cc(C(N)=O)nc(-c2cccc(C#C[C@]3(O)CCN(C)C3=O)c2)c1 (library stock concentration (final ~1000-fold dilution): 10 mM)
RAW-Dual [2]; agonist: LPS (TLR4) 0.1 ug/mL
  NF-kB SEAP reporter activity: 1.39
RAW-Dual [2]; [6]
  NF-kB SEAP reporter activity: 0.529
RAW-Dual [2]; [7]
  NF-kB SEAP reporter activity: 0.699
RAW-Dual [2]; [8]
  NF-kB SEAP reporter activity: 0.966

## Cc1noc(C)c1-c1ccc(-c2cc(C(N)=O)c(NC(N)=O)s2)c(OC2CCNC2)c1 (stereo unspecified)
RAW-Dual [1]; [4]
  NF-kB SEAP reporter activity: 0.654 ± 0.054
RAW-Dual [1]; [5]
  NF-kB SEAP reporter activity: 0.683 ± 0.15

## Cc1noc(C)c1-c1ccc(-c2cc(C(N)=O)c(NC(N)=O)s2)c(OC2CCNC2)c1 (stereo unspecified) (library stock concentration (final ~1000-fold dilution): 10 mM)
RAW-Dual [2]; agonist: LPS (TLR4) 0.1 ug/mL
  NF-kB SEAP reporter activity: 0.567 ± 0.07
RAW-Dual [2]; [6]
  NF-kB SEAP reporter activity: 0.449 ± 0.019
RAW-Dual [2]; [7]
  NF-kB SEAP reporter activity: 0.275 ± 0.0078
RAW-Dual [2]; [8]
  NF-kB SEAP reporter activity: 0.392 ± 0.058

## CCN(C(=O)c1c(O)n(C)c2cccc(Cl)c2c1=O)c1ccccc1 (library stock concentration (final ~1000-fold dilution): 10 mM)
RAW-Dual [2]; agonist: LPS (TLR4) 0.1 ug/mL
  NF-kB SEAP reporter activity: 1.08
RAW-Dual [2]; [6]
  NF-kB SEAP reporter activity: 1.06
RAW-Dual [2]; [7]
  NF-kB SEAP reporter activity: 1.01
RAW-Dual [2]; [8]
  NF-kB SEAP reporter activity: 1

## CCN(C(=O)c1c(O)n(C)c2cccc(Cl)c2c1=O)c1ccccc1
RAW-Dual [1]; [4]
  NF-kB SEAP reporter activity: 0.913
RAW-Dual [1]; [5]
  NF-kB SEAP reporter activity: 0.993

## C=C(Cc1ccccc1Cl)C(=O)OCC
RAW-Dual [1]; [9]
  NF-kB SEAP reporter activity: 0.73
RAW-Dual [1]; [10]
  NF-kB SEAP reporter activity: 0.891

## C=C(Cc1ccccc1Cl)C(=O)OCC (library stock concentration (final ~1000-fold dilution): 10 mM)
RAW-Dual [3]; agonist: LPS (TLR4) 0.1 ug/mL
  NF-kB SEAP reporter activity: 0.636
RAW-Dual [3]; [6]
  NF-kB SEAP reporter activity: 0.588
RAW-Dual [3]; [7]
  NF-kB SEAP reporter activity: 0.682
RAW-Dual [3]; [8]
  NF-kB SEAP reporter activity: 0.806

## COc1cc2nccc(Oc3ccc(NC(=O)C4(C(=O)Nc5ccc(F)cc5)CC4)cc3)c2cc1OC.O=C(O)CC(O)C(=O)O (library stock concentration (final ~1000-fold dilution): 10 mM)
RAW-Dual [2]; agonist: LPS (TLR4) 0.1 ug/mL
  NF-kB SEAP reporter activity: 0.861
RAW-Dual [2]; [6]
  NF-kB SEAP reporter activity: 0.525
RAW-Dual [2]; [7]
  NF-kB SEAP reporter activity: 0.284
RAW-Dual [2]; [8]
  NF-kB SEAP reporter activity: 0.277

## COCCNCc1ccc(-c2cc3nccc(Oc4ccc(NC(=O)C5(C(=O)Nc6ccc(F)cc6)CC5)cc4F)c3s2)nc1 (library stock concentration (final ~1000-fold dilution): 10 mM)
RAW-Dual [2]; agonist: LPS (TLR4) 0.1 ug/mL
  NF-kB SEAP reporter activity: 0.36
RAW-Dual [2]; [6]
  NF-kB SEAP reporter activity: 0.205
RAW-Dual [2]; [7]
  NF-kB SEAP reporter activity: 0.0909
RAW-Dual [2]; [8]
  NF-kB SEAP reporter activity: 0.149

## Cn1cc(-c2cc(Oc3cc(F)c(NC(=O)C4(C(=O)Nc5ccccc5)CC4)cc3F)ccn2)cn1 (library stock concentration (final ~1000-fold dilution): 10 mM)
RAW-Dual [2]; agonist: LPS (TLR4) 0.1 ug/mL
  NF-kB SEAP reporter activity: 3.09
RAW-Dual [2]; [6]
  NF-kB SEAP reporter activity: 0.863
RAW-Dual [2]; [7]
  NF-kB SEAP reporter activity: 0.629
RAW-Dual [2]; [8]
  NF-kB SEAP reporter activity: 0.98

## COCCNCc1ccc(-c2cc3nccc(Oc4ccc(NC(=O)C5(C(=O)Nc6ccc(F)cc6)CC5)cc4F)c3s2)nc1
RAW-Dual [1]; [4]
  NF-kB SEAP reporter activity: 0.327
RAW-Dual [1]; [5]
  NF-kB SEAP reporter activity: 0.388

## Cn1cc(-c2cc(Oc3cc(F)c(NC(=O)C4(C(=O)Nc5ccccc5)CC4)cc3F)ccn2)cn1
RAW-Dual [1]; [4]
  NF-kB SEAP reporter activity: 0.974
RAW-Dual [1]; [5]
  NF-kB SEAP reporter activity: 1.71

## COc1cc2nccc(Oc3ccc(NC(=O)C4(C(=O)Nc5ccc(F)cc5)CC4)cc3)c2cc1OC.O=C(O)CC(O)C(=O)O
RAW-Dual [1]; [4]
  NF-kB SEAP reporter activity: 0.796
RAW-Dual [1]; [5]
  NF-kB SEAP reporter activity: 0.939

## COc1ccc2cc1Oc1ccc(cc1)CC1c3cc(c(OC)cc3CCN1C)Oc1c(O)c(OC)cc3c1C(C2)N(C)CC3 (stereo unspecified) (library stock concentration (final ~1000-fold dilution): 10 mM)
RAW-Dual [3]; agonist: LPS (TLR4) 0.1 ug/mL
  NF-kB SEAP reporter activity: 1.81
RAW-Dual [3]; [6]
  NF-kB SEAP reporter activity: 0.241
RAW-Dual [3]; [7]
  NF-kB SEAP reporter activity: 2.15
RAW-Dual [3]; [8]
  NF-kB SEAP reporter activity: 1.31

## COc1ccc2cc1Oc1ccc(cc1)CC1c3cc(c(OC)cc3CCN1C)Oc1c(O)c(OC)cc3c1C(C2)N(C)CC3 (stereo unspecified)
RAW-Dual [1]; [9]
  NF-kB SEAP reporter activity: 0.618
RAW-Dual [1]; [10]
  NF-kB SEAP reporter activity: 2.39

## O=C1C(CCC(O)c2ccc(F)cc2)C(c2ccc(O)cc2)N1c1ccc(F)cc1 (stereo unspecified) (library stock concentration (final ~1000-fold dilution): 10 mM)
RAW-Dual [2]; agonist: LPS (TLR4) 0.1 ug/mL
  NF-kB SEAP reporter activity: 1.42
RAW-Dual [2]; [6]
  NF-kB SEAP reporter activity: 0.665
RAW-Dual [2]; [7]
  NF-kB SEAP reporter activity: 0.889
RAW-Dual [2]; [8]
  NF-kB SEAP reporter activity: 0.589

## O=C1C(CCC(O)c2ccc(F)cc2)C(c2ccc(O)cc2)N1c1ccc(F)cc1 (stereo unspecified)
RAW-Dual [1]; [4]
  NF-kB SEAP reporter activity: 0.952
RAW-Dual [1]; [5]
  NF-kB SEAP reporter activity: 1.38
